For assay [1], the system named is Zika virus NS2B-NS3 protease (unlinked complex). The assay can be described thus: Primary screen GU Rhodamine qHTS for Zika virus inhibitors: Unlinked NS2B-NS3 protease assay (AID 1347159). Note: nearly all actives have a fitted effect of over 60% in size. In short, it runs like this:
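Noncovalent NS2B hydrophilic domain–NS3 protease domain complex (25 nM) preincubated 15 min at room temperature with compounds (up to 114 microM) in 10 mM Tris-HCl pH 8.0, 0.01% Tween 20; 1.5 microM Rhodamine110 substrate added, fluorescence change over 15 min fitted to Hill equation.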
(Quantitative high-throughput screening tests each substance at several concentrations.)

For assay [2], the system named is Zika virus NS2B-NS3 protease (linked construct). The assay can be described thus: Primary screen NINDS Rhodamine qHTS for Zika virus inhibitors (AID 1347160). Note: nearly all actives have a fitted effect of over 55% in size. In short, it runs like this:
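Purified linked NS2B-NS3 protease (NS2B hydrophilic domain joined to NS3 protease by flexible linker), 25 nM in 10 mM Tris-HCl pH 8.0, 0.01% Tween 20. Compounds titrated, 15 min preincubation at room temperature; 1.5 microM Rhodamine110 substrate, FITC fluorescence change over 15 min.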

In PubChem BioAssay (NCATS) one finds Potency data, which are given here for nine compounds.

Results filed as inconclusive are left out. Where a call stands in place of a potency, no number is given. The source made the active and inactive calls. Calls come from the whole dose curve; as a rule, active = well fitted inhibition curve with a large enough effect; inconclusive = small, poorly fitted or top-dose-only effect; inactive = no such curve, though single readings can be large or run the other way.

As for `C=C1[C@@H]2CC[C@@H]3[C@@](CCC4C(C(=O)O)(C(=O)O)C[C@@H](O[C@@H]5O[C@H](CO)[C@@H](O)[C@H](O)[C@H]5OC(=O)CC(C)C)C[C@]43C)(C2)[C@H]1O` (stereo partly drawn), the Potency entry in assay [1] and in assay [2] was “inactive” each time.
With `COC(=O)CC1CC(c2ccc(O)cc2)=NO1` (stereo not drawn), the Potency entry in assay [1] and in assay [2] was “inactive” in each case.
As to `CN1CCN(Cc2ccc(-c3cnc4[nH]cc(-c5ccc6[nH]ccc6c5)c4c3)cc2)CC1`, the Potency entry in assay [1] and in assay [2] was “inactive” in each case.
As to `CC(C)=CCC[C@](C)(O[C@@H]1O[C@H](CO)[C@@H](O)[C@H](O)[C@H]1O)[C@H]1CC[C@]2(C)[C@@H]1[C@H](O)CC1[C@@]3(C)CC[C@H](O)C(C)(C)C3[C@@H](O[C@@H]3O[C@H](CO)[C@@H](O)[C@H](O)[C@H]3O[C@@H]3OC[C@@H](O)[C@H](O)[C@H]3O)C[C@]12C` (stereo partly drawn), the Potency entry in assay [1] and in assay [2] was “inactive” each time.
Regarding `Cn1ncnc1COc1nn2c(-c3cc(F)ccc3F)nnc2cc1C(C)(C)C`, the Potency entry in assay [1] and in assay [2] was “inactive” throughout.
Turning to `C=C(C)C1CC[C@]2(C(=O)O)CC[C@]3(C(=O)O)[C@H](CCC4[C@@]5(C)CC[C@H](O)C(C)(C)C5CC[C@]43C)C12` (stereo partly drawn), the Potency entry in assay [1] and in assay [2] was “inactive” each time.
Take `CC1CC(C(O)C(C)(C)O)OC2CC3(C)C4(C)CCC5C(C)(C)C(=O)CCC5(C)C4CCC3(O)C12O` (stereo not drawn): the Potency entry in assay [1] and in assay [2] was “inactive” throughout.
For the compound `CC(C)(O)/C=C/C1=CC(=O)[C@@](C)(O)C[C@H]1O`, the Potency result in assay [1] and in assay [2] was “inactive” each time.
`C[C@@H]1O[C@@H](O[C@@H]2CO[C@@H](O[C@H]3CC[C@@]4(C)C(CC[C@]5(C)C4CC=C4[C@@H]6CC(C)(C)CC[C@]6(C(=O)O[C@@H]6O[C@H](CO)[C@@H](O)[C@H](O)[C@H]6O)CC[C@]45C)[C@]3(C)CO)[C@H](O)[C@H]2O[C@@H]2O[C@H](CO)[C@@H](O)[C@H](O)[C@H]2O)[C@H](O)[C@H](O)[C@H]1O` (stereo partly drawn): the Potency result in assay [1] and in assay [2] was “inactive” throughout.
